The values below come from paper PMC7862700, “An all-to-all approach to the identification of sequence-specific readers for epigenetic DNA modifications on cytosine”.

What all share (experiment): DAPPL (digital affinity profiling via proximity ligation, sequencing); 10 mM Tris-HCl pH 7.5, 50 mM NaCl, 1 mM DTT, 4% glycerol, room temperature, 30 min; GST-TFs on glutathione beads, 16-mer random dsDNA library, 0.1% formaldehyde crosslink after washing; high values mean tight binding
For one test, the target named is T1, FEV (Homo sapiens, UniProt Q99581 1-238).
T1 sequence: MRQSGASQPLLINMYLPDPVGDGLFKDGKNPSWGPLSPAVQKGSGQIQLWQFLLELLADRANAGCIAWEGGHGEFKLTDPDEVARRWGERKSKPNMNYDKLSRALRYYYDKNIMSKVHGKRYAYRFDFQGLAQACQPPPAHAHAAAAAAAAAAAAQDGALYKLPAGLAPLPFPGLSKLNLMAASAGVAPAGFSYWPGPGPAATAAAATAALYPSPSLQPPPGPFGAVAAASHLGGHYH
The conditions noted are these: protein: recombinant; tags: N-terminal GST; dsDNA, one strand shown. The method in brief: (§1)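 Beads coated with glutathione captured GST-fused human transcription factors that had been expressed in yeast, and the factors were then given DNA barcodes and pooled with a tag-only sample. The pools were incubated with 200 nmole of a random double-stranded 16-mer DNA library in Tris/NaCl/DTT/glycerol buffer for 30 min at room temperature, washed, crosslinked with 0.1% formaldehyde and proximity-ligated with BsaI/T4 ligase at 37 °C for 1 h. PCR amplification and Illumina NextSeq500 sequencing came last. Binding signal is each hexamer's read frequency for a factor divided by its frequency for the tag-only sample.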

In another test the target is ETV5 (Homo sapiens, UniProt P41161 1-510). Particulars: protein: recombinant; tags: N-terminal GST; dsDNA, one strand shown. The method, boiled down: as §1
Sequence of ETV5 (P41161 whole entry): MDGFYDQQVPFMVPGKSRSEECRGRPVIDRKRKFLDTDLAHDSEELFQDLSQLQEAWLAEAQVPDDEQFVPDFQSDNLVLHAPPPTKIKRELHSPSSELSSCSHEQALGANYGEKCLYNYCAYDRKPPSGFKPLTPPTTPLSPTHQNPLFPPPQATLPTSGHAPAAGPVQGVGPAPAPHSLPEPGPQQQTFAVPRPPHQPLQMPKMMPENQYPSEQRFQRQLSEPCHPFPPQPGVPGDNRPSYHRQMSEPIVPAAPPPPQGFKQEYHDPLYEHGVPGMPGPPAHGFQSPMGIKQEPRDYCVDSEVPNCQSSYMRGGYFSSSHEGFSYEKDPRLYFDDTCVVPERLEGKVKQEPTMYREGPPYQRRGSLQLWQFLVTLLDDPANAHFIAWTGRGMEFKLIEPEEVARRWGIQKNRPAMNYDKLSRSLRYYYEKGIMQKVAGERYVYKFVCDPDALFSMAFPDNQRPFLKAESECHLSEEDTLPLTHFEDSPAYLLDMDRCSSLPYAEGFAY
Another test has as its target HSF1 (Homo sapiens, UniProt Q00613 1-529). Particulars: protein: recombinant; tags: N-terminal GST; chain copies: 3; dsDNA, one strand shown. The method in brief:
as §1

The target of another test is T2, SPIC (Homo sapiens, UniProt Q8N5J4 1-248).
T2 sequence: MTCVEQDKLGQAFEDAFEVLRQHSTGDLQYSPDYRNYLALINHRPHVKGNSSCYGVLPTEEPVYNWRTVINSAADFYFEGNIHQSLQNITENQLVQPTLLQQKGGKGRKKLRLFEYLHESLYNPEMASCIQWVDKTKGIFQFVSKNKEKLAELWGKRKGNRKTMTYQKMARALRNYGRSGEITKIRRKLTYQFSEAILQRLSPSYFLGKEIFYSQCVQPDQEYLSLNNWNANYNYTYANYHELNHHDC
Particulars: protein: recombinant; tags: N-terminal GST; dsDNA, one strand shown. The method, boiled down:
as §1

Another test addresses ELF4 (Homo sapiens, UniProt Q99607 1-663). Particulars: protein: recombinant; tags: N-terminal GST; dsDNA, one strand shown. The method, boiled down: as §1
For a further test, the target named is T3, ELK4 (Homo sapiens, UniProt P28324-2 1-405).
T3 sequence: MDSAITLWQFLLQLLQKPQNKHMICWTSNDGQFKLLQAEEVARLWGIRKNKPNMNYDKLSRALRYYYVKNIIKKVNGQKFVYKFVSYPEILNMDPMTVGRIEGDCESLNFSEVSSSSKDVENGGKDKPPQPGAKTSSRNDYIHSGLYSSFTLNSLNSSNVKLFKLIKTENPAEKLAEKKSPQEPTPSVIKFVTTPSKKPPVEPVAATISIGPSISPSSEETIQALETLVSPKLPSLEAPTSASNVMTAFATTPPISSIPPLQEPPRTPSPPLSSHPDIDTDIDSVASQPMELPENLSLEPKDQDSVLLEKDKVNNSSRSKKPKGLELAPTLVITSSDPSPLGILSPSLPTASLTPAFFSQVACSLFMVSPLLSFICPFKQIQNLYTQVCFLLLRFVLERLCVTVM
Particulars: protein: recombinant; tags: N-terminal GST; dsDNA, one strand shown. The method, boiled down: as §1

A further test deals with T4, ETV2 (Homo sapiens, UniProt O00321 1-342).
T4 sequence: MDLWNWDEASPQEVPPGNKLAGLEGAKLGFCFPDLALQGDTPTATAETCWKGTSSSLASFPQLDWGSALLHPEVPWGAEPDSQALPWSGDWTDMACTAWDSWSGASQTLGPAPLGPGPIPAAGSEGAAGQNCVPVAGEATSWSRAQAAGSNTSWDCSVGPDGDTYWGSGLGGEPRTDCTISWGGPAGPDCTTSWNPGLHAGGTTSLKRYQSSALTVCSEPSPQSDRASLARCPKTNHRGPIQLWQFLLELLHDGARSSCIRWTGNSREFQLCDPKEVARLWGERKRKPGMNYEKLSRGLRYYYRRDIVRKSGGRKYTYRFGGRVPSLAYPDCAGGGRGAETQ
Particulars: protein: recombinant; tags: N-terminal GST; dsDNA, one strand shown. The method in brief:
as §1

The next test concerns the target T5, ELF3 (Homo sapiens, UniProt P78545 1-371).
T5 sequence: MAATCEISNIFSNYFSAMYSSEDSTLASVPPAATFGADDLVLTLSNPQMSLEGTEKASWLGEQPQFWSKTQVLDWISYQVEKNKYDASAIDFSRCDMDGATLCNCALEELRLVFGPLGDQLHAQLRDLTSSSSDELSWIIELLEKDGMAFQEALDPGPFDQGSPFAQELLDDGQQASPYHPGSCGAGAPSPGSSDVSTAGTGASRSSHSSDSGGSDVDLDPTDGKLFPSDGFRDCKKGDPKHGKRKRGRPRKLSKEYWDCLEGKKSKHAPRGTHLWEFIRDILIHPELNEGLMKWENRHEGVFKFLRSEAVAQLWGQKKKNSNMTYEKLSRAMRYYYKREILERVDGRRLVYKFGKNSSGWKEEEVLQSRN
Particulars: protein: recombinant; tags: N-terminal GST; dsDNA, one strand shown. The method in brief: as §1

Another test concerns the target CRX (Homo sapiens, UniProt O43186 1-299). The conditions noted are these: protein: recombinant; tags: N-terminal GST; dsDNA, one strand shown. The method in brief: as §1
In another test the target is ETV1 (Homo sapiens, UniProt P50549 1-477). The conditions noted are these: protein: recombinant; tags: N-terminal GST; dsDNA, one strand shown. The method in brief: as §1
Sequence of ETV1 (P50549 whole entry): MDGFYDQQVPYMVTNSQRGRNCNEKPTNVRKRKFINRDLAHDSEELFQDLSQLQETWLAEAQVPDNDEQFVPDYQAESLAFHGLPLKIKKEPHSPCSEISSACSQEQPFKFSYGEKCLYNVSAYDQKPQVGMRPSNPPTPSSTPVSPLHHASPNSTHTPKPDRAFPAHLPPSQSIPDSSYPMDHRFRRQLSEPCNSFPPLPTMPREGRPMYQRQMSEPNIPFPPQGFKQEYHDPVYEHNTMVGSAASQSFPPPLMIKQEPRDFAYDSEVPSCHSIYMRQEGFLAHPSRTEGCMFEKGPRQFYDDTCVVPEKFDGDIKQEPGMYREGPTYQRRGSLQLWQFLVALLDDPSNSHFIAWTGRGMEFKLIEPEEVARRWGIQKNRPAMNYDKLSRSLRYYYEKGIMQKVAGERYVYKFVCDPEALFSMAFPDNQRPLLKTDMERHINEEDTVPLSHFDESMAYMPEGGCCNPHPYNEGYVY
For a further test, the target named is T6, ERF (Homo sapiens, UniProt P50548 1-548).
T6 sequence: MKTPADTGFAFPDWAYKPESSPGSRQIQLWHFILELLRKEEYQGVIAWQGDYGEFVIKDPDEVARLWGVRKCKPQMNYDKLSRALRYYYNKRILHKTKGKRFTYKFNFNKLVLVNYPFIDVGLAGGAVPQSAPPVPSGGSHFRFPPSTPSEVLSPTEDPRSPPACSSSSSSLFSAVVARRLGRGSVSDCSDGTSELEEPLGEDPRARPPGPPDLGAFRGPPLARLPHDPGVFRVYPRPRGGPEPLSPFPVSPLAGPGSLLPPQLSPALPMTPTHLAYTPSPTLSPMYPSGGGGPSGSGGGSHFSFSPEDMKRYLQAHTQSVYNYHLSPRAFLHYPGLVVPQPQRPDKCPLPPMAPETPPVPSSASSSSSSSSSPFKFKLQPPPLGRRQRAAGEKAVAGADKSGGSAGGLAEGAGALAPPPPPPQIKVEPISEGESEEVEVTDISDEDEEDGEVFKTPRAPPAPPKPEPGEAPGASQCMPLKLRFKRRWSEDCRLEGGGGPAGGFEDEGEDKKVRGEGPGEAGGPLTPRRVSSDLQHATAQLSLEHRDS
The conditions noted are these: protein: recombinant; tags: N-terminal GST; dsDNA, one strand shown. The method in brief: as §1

For the next test, the target named is T7, ETV3L (Homo sapiens, UniProt Q6ZN32 1-361).
T7 sequence: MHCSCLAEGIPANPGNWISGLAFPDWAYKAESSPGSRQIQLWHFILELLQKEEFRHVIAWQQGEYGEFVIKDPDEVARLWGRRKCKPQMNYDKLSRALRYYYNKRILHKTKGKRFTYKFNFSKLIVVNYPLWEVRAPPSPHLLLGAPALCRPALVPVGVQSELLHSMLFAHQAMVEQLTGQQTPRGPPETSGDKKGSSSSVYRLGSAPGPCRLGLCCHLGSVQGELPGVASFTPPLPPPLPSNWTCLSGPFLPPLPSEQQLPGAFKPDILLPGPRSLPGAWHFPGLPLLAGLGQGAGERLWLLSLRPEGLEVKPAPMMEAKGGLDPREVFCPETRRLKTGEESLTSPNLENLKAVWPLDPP
Particulars: protein: recombinant; tags: N-terminal GST; dsDNA, one strand shown. The method, boiled down: as §1

The target in another test is T8, ETS2 (Homo sapiens, UniProt P15036 1-469).
T8 sequence: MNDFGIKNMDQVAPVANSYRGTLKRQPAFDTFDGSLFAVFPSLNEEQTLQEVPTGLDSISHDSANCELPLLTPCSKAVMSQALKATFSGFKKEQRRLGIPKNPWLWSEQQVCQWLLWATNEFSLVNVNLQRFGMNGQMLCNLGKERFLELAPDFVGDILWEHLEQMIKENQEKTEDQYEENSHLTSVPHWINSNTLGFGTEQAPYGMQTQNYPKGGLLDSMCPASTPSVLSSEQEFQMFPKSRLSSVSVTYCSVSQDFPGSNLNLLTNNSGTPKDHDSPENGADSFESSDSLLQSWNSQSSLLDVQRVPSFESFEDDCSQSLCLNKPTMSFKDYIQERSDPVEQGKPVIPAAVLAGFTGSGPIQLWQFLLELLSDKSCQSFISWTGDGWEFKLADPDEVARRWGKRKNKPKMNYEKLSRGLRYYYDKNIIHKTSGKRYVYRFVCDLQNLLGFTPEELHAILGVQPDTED
The conditions noted are these: protein: recombinant; tags: N-terminal GST; dsDNA, one strand shown. The method in brief: as §1

For a further test, the target named is T9, SPDEF (Homo sapiens, UniProt O95238 1-335).
T9 sequence: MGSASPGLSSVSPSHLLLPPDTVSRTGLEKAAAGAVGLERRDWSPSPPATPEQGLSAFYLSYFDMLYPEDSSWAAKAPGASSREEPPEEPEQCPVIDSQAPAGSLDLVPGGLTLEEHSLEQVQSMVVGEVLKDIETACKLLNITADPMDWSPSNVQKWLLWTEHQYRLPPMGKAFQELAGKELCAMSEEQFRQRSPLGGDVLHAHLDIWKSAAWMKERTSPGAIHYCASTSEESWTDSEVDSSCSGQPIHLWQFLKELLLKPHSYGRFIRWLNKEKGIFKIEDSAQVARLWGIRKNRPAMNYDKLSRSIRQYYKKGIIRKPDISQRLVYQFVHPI
Particulars: protein: recombinant; tags: N-terminal GST; dsDNA, one strand shown. The method in brief: as §1

The target of another test is T10, ETV7 (Homo sapiens, UniProt Q9Y603 1-341).
T10 sequence: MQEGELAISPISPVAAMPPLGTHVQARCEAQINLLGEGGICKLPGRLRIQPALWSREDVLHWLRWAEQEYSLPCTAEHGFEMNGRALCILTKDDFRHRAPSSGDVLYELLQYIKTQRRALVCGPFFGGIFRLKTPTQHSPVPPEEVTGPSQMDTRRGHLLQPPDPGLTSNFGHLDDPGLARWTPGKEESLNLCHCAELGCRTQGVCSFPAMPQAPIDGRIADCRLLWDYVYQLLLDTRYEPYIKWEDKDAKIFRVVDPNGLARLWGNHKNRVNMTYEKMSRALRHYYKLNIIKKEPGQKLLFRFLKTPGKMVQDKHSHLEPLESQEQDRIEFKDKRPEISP
The conditions noted are these: protein: recombinant; tags: N-terminal GST; dsDNA, one strand shown. The method, boiled down:
as §1

Another test deals with T11, ELF5 (Homo sapiens, UniProt Q9UKW6-2 1-255).
T11 sequence: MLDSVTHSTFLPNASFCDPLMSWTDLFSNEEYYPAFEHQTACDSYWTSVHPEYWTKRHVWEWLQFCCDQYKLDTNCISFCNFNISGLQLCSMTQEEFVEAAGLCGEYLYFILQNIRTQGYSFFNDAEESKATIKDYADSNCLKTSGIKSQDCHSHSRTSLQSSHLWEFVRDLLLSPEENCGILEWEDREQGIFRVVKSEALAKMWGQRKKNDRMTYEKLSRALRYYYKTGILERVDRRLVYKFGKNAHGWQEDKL
The conditions noted are these: protein: recombinant; tags: N-terminal GST; dsDNA, one strand shown. The method, boiled down:
as §1

The target of the next test is T12, ETV3 (Homo sapiens, UniProt P41162-2 1-143).
T12 sequence: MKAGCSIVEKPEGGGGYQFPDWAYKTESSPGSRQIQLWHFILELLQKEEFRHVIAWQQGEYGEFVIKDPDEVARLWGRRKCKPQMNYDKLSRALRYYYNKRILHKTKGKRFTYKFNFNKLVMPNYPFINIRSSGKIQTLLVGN
Particulars: protein: recombinant; tags: N-terminal GST; dsDNA, one strand shown. The method, boiled down:
as §1

For another test, the target named is ETV6 (Homo sapiens, UniProt P41212 1-452). Particulars: protein: recombinant; tags: N-terminal GST; dsDNA, one strand shown. The method in brief:
as §1

Sequence of ELF4 (Q99607 whole entry): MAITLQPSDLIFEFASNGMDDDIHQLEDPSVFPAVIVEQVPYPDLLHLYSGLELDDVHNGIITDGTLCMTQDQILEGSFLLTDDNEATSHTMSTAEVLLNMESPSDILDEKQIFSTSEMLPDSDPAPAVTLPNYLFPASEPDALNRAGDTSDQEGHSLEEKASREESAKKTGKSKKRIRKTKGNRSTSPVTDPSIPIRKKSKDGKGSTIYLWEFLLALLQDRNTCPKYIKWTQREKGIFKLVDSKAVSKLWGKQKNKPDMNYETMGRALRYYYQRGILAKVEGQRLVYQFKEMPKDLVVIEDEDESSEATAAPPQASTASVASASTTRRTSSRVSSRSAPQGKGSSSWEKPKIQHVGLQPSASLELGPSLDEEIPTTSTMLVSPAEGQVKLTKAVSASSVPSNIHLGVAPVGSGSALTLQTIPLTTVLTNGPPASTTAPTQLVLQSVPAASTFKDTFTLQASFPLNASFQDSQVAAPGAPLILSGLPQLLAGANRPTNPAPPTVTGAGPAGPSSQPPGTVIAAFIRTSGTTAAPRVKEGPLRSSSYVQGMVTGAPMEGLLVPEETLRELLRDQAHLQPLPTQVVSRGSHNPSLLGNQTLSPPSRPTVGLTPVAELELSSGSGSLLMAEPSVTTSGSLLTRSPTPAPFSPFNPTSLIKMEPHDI
Sequence of CRX (O43186 whole entry): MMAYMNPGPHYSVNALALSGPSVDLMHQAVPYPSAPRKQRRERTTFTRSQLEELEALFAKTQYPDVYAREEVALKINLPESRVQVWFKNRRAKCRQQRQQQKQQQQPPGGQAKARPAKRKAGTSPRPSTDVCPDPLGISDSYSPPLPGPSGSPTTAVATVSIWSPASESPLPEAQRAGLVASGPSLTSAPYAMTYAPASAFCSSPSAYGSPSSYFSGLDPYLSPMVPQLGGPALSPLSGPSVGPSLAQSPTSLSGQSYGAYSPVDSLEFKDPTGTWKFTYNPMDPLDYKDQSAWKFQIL
Sequence of HSF1 (Q00613 whole entry): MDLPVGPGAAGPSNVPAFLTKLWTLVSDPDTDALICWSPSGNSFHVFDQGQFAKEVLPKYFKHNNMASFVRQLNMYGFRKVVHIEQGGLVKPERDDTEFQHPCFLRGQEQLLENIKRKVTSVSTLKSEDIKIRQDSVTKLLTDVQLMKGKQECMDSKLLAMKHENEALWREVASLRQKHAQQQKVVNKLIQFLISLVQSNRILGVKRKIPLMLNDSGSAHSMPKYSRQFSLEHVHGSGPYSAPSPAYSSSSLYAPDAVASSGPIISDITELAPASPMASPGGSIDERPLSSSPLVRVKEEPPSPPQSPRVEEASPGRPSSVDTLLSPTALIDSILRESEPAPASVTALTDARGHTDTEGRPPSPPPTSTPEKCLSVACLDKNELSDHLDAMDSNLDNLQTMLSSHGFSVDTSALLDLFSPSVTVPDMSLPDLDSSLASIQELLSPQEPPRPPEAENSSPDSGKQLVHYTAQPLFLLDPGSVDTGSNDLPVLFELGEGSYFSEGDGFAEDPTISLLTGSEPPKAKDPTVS
Sequence of ETV6 (P41212 whole entry): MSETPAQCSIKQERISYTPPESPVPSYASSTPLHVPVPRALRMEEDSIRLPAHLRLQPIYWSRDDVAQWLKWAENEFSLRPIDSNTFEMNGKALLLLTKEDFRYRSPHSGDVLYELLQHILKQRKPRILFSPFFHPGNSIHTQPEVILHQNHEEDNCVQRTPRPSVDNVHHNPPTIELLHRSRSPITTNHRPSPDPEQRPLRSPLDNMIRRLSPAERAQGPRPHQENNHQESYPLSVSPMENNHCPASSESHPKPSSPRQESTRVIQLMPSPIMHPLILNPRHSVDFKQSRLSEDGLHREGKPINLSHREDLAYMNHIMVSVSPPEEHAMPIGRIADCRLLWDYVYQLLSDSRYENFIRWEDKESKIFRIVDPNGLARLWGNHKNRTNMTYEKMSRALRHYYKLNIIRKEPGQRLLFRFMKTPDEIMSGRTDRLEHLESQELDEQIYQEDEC

On to TTGTAA, for which the binding signal with FEV is 1.2 fold enrichment (6-mer frequency, TF over GST control); with ETV5 it was 1.35 fold enrichment (6-mer frequency, TF over GST control); with HSF1 it was 1.4 fold enrichment (6-mer frequency, TF over GST control); in the test with SPIC it was 1.31 fold enrichment (6-mer frequency, TF over GST control); with ELF4 it was 1.24 fold enrichment (6-mer frequency, TF over GST control); with ELK4, 1.36 fold enrichment (6-mer frequency, TF over GST control). The binding signal is 1.36 fold enrichment (6-mer frequency, TF over GST control) with ETV2; 1.44 fold enrichment (6-mer frequency, TF over GST control) in the test with ELF3; 1.62 fold enrichment (6-mer frequency, TF over GST control) in the test with CRX; 1.31 fold enrichment (6-mer frequency, TF over GST control) in the test with ETV1; 1.36 fold enrichment (6-mer frequency, TF over GST control) with ERF; 1.32 fold enrichment (6-mer frequency, TF over GST control) with ETV3L. For the same sequence, the binding signal is 1.23 fold enrichment (6-mer frequency, TF over GST control) in the test with ETS2; 1.26 fold enrichment (6-mer frequency, TF over GST control) in the test with SPDEF; 1.27 fold enrichment (6-mer frequency, TF over GST control) with ETV7; 1.26 fold enrichment (6-mer frequency, TF over GST control) in the test with ELF5; 1.3 fold enrichment (6-mer frequency, TF over GST control) with ETV3; 1.28 fold enrichment (6-mer frequency, TF over GST control) with ETV6.
